Data reported in the supplement of paper PMC3724861.
The full list was thinned out, with hits kept by preference. The hit rate among all sequences tested is not known here.

These sequences were tested on T1, Caupolican (Caup) homeodomain DNA-binding domain (assay: PBM E-score (8-mer, recovered from the published 9-mer minima) (E-score (dimensionless, -0.5 to 0.5)); Drosophila protein; higher = stronger relative binding preference, active = 0.31 or more).
T1 sequence: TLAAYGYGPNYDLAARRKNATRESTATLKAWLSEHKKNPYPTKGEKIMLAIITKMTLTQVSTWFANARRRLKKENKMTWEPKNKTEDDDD
Method in brief: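 Caup's homeodomain DNA-binding domain (residues 214-303) was produced by in vitro transcription and translation and applied at 100 nM to custom-designed protein binding microarrays. Each value is an enrichment score giving relative binding preference for a short DNA word; higher means stronger. Published 9-mer scores were the minimum of their two constituent 8-mer scores, and the 8-mer values were recovered from those minima. A cutoff of 0.31 marks candidate binding sequences.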

Row | Sequence | PBM E-score
1 | AACAAGTA | 0.33 (active)
2 | ACAACAGG | 0.192 (inactive)
3 | CTAACGGA | -0.0298 (inactive)
4 | CCCAAGCA | -0.0938 (inactive)
5 | GTTGTGCA | 0.0605 (inactive)
6 | GATCGGCA | -0.0784 (inactive)
7 | ATGTACTC | 0.303 (inactive)
8 | ACCCGTAT | 0.0244 (inactive)
9 | GGTGGCCA | -0.164 (inactive)
10 | ATGTACGG | 0.211 (inactive)
11 | TCAGTACA | 0.313 (active)
12 | CATGTTCG | 0.399 (active)
13 | ATGGTATG | 0.132 (inactive)
14 | GACATGAA | 0.318 (active)
15 | ACATGTAA | 0.468 (active)
16 | ACGTGTTG | 0.347 (active)
17 | GCAAAGGC | -0.087 (inactive)
18 | ACGAGGTG | 0.0761 (inactive)
19 | ATGTATGG | 0.157 (inactive)
20 | GCGTGTTA | 0.284 (inactive)
21 | CCATGTGC | -0.0035 (inactive)
22 | AACATAAG | 0.268 (inactive)

Row | Sequence | PBM E-score
23 | CTGTAAAA | 0.121 (inactive)
24 | AAAGAAGC | -0.0635 (inactive)
25 | GAATGTCC | 0.145 (inactive)
26 | TAGTGTAA | 0.207 (inactive)
27 | CAGGGGAC | -0.193 (inactive)
28 | ATGTACCG | 0.287 (inactive)
29 | CTTGTTCC | ≥ 0.337 (active)
30 | AAAAGCCT | -0.0858 (inactive)
31 | ATACACGC | 0.275 (inactive)
32 | GCATGCTA | 0.0372 (inactive)
33 | GTTGTGTA | 0.298 (inactive)
34 | GCTGTAAA | 0.128 (inactive)
35 | AAACAACC | 0.202 (inactive)
36 | AATGTAAG | 0.214 (inactive)
37 | GCCCAGCC | -0.262 (inactive)
38 | TGACAAAA | 0.186 (inactive)
39 | ACACCCTC | -0.0435 (inactive)
40 | GCCCTGCA | -0.173 (inactive)
41 | CGATATAC | 0.0606 (inactive)
42 | AATAACAG | 0.241 (inactive)
43 | CGCCCATA | -0.126 (inactive)
44 | ACACATGT | 0.372 (active)

Row | Sequence | PBM E-score
45 | CAGCGAAC | 0.0117 (inactive)
46 | AAAGTACA | 0.276 (inactive)
47 | ACAAGTAT | 0.314 (active)
48 | CATCTTAG | 0.0142 (inactive)
49 | CCGTAACG | -0.1 (inactive)
50 | AATAACAT | 0.348 (active)
51 | CGAACCAC | -0.0921 (inactive)
52 | TGGTCAAA | 0.0685 (inactive)
53 | AAAAAAGA | -0.0444 (inactive)
54 | CATTCCCA | -0.01 (inactive)
55 | ACAACAAT | 0.347 (active)
56 | GCTTGGAC | -0.0623 (inactive)
57 | ATTAGGAA | 0.0485 (inactive)
58 | AGCGTAGC | -0.111 (inactive)
59 | ACCGTCCT | -0.0635 (inactive)
60 | AGGAAGAA | -0.0327 (inactive)
61 | AACGACAA | 0.241 (inactive)
62 | TACACATA | 0.343 (active)
63 | CGTGTGTA | 0.283 (inactive)
64 | CGAATAGA | 0.0132 (inactive)
65 | ACGTGTAC | 0.367 (active)
